# Calls of active or inactive are those of the source.
# What was measured:
# [1] = optical density shifts of acrAB sulA E. coli – strain DRC41, OD650, 48 h, E. coli filamentation inducer project, primary screen (AID 1152); conditions: higher = more signal, called active from +8 up or from −8 down;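 also: E. coli MC1000 strain DRC41 lacking acrAB efflux pump and sulA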
# [2] = probe aLefty1 binding on compound microarray – biochemical, small-molecule microarray, 635/667 nm fluorescence, primary screen (AID 1153); conditions: higher = more signal;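 also: score merges spot fluorescence with signal-to-noise ratio from the scanned slide images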
# [3] = plasmodial surface anion channel blockers, osmotic lysis – cell-based, P. falciparum Indochina, OD700, 1 h, primary screen (AID 1154); conditions: P. falciparum Indochina infected RBC osmotic lysis, higher = more signal, called active from +8 up or from −8 down
# [4] = plasmodial surface anion channel blockers, osmotic lysis – cell-based, P. falciparum Indochina, OD700, 2 h, primary screen (AID 1155);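 also: lysis reports solute entry through the parasite surface anion channel PSAC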; conditions: P. falciparum Indochina infected erythrocytes, higher = more signal, called active from +8 up or from −8 down
# [5] = changes in parasitized red cell lysis, either direction – P. falciparum Indochina, OD700, 3 h, PSAC antagonist project, primary screen (AID 1156); conditions: P. falciparum-infected erythrocytes, osmotic lysis, higher = more signal, called active from +8 up or from −8 down
# [6] = plasmodial surface anion channel blockers, osmotic lysis – cell-based, P. falciparum Indochina, OD700, 18 h, primary screen (AID 1157); conditions: P. falciparum Indochina infected erythrocytes, osmotic lysis OD700, 18 h; higher = more signal, called active from +8 up or from −8 down
# [7] = S6 kinase pathway phospho-S6 level changes – cell-based, A549, cytoblot, luminescence, serum-stimulated, primary screen (AID 1158); conditions: 5 h, higher = more signal;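 also: serum-stimulated A549 lung adenocarcinoma cells; signal is phosphorylated S6 detected by cytoblot immunostaining with HRP secondary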
# [8] = biological target: NADPH oxidase 2 (Homo sapiens) (UniProt P04839); assay: compounds shifting NOX2 Amplex Red fluorescence – cell-based, HEK293-NOX2, PMA-stimulated, NOX inhibitor project, primary screen (AID 1159); conditions: 45 min, higher = more signal, called active from +8 up or from −8 down; also: test concentration not given here
# Sequence of NADPH oxidase 2 (Homo sapiens) (P04839 whole entry, looked up): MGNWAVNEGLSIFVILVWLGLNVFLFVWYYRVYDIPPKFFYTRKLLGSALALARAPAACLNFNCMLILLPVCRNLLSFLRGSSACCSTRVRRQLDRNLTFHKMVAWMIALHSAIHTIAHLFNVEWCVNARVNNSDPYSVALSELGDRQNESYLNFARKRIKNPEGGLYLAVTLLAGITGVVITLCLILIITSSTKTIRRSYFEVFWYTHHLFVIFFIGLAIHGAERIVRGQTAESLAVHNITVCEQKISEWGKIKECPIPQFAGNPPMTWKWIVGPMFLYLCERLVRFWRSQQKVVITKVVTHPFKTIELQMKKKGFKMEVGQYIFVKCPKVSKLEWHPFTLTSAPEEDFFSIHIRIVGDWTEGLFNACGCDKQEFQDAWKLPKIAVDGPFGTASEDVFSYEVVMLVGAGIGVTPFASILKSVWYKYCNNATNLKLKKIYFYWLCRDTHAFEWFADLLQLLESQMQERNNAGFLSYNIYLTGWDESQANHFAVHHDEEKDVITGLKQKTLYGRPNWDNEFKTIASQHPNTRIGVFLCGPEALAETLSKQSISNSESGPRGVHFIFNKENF
# [9] = biological target: NADPH oxidase 4 (Homo sapiens) (UniProt Q9NPH5); assay: compounds shifting NOX4 Amplex Red fluorescence – cell-based, HEK293-NOX4, tetracycline-induced, NOX inhibitor project, primary screen (AID 1160); conditions: HEK293-NOX4, Amplex Red H2O2 fluorescence, 45 min; higher = more signal, called active from +8 up or from −8 down
# Sequence of NADPH oxidase 4 (Homo sapiens) (Q9NPH5 whole entry, looked up): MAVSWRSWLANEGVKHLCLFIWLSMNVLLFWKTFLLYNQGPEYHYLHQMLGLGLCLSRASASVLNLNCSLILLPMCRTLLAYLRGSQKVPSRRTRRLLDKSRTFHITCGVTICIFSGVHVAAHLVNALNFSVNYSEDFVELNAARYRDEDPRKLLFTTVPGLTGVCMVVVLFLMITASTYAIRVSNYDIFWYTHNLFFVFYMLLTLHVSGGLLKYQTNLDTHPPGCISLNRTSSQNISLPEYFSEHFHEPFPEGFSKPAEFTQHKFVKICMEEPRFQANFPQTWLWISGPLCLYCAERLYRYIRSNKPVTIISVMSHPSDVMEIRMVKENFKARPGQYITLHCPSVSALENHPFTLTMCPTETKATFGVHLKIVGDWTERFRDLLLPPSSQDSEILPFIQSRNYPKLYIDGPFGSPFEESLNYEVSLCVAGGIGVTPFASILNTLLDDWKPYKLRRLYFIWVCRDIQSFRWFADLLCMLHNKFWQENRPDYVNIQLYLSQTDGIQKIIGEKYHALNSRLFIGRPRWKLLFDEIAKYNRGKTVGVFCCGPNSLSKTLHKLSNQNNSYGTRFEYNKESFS
# [10] = biological target: NADPH oxidase 5 (Homo sapiens) (UniProt Q96PH1); assay: compounds shifting NOX5 Amplex Red fluorescence – cell-based, HEK293-NOX5, NOX inhibitor project, primary screen (AID 1161); conditions: HEK293-NOX5, ionomycin, 45 min, higher = more signal
# Sequence of NADPH oxidase 5 (Homo sapiens) (Q96PH1 whole entry, looked up): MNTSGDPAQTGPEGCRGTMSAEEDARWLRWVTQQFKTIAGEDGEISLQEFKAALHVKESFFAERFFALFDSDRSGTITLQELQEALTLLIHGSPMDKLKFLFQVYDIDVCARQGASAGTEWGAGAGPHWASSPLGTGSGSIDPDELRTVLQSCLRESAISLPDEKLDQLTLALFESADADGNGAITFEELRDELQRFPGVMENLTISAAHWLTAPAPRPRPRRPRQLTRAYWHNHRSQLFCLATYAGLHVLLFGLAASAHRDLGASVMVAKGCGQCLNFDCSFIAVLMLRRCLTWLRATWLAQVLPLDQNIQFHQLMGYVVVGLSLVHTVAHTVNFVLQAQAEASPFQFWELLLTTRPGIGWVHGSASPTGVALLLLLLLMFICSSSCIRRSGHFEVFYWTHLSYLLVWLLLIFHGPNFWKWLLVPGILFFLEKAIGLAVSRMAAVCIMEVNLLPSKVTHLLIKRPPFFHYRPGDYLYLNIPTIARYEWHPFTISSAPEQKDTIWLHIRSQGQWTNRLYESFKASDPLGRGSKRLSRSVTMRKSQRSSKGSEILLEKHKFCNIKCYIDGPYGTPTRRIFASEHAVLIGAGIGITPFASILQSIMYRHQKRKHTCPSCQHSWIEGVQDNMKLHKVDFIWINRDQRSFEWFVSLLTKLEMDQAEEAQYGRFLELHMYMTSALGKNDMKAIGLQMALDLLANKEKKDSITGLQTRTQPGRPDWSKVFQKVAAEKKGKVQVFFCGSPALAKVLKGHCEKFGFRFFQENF
Structure (SMILES),z-score [1],composite z-score [2],z-score [3],z-score [4],z-score [5],z-score [6],z-score [7],z-score [8],z-score [9],z-score [10]
O=C1[C@H]2[C@H]3[C@H](O)[C@H](O)CC(=NO[C@@H]4O[C@H](CO)[C@@H](O)[C@H](O)[C@H]4O)[C@H]3CC[C@H]2C(=O)N1C[C@@H]1CCCO1,0.819 (inactive),-0.0054,0.651 (inactive),0.544 (inactive),0.0197 (inactive),0.353 (inactive),-0.164,-2.4 (inactive),0.513 (inactive),0.488
CC(C)=CCCC(C)=CCON=C1C[C@@H](O)[C@@H](O)[C@@H]2[C@@H]3C(=O)N(c4cccc(Oc5ccccc5)c4)C(=O)[C@@H]3CC[C@H]12,0.349 (inactive),0.0363,2.26 (inactive),1.25 (inactive),0.17 (inactive),0.722 (inactive),0.34,-1.35 (inactive),0.0399 (inactive),-0.583
CCN1C(=O)[C@H]2[C@H]3[C@H](O)[C@H](O)CC(=NOCC[C@@H]4C=C[C@H](OC(C)=O)[C@@H](COC(C)=O)O4)[C@@H]3CC[C@H]2C1=O,-0.405 (inactive),-0.125,0.422 (inactive),0.329 (inactive),-0.376 (inactive),0.44 (inactive),-0.401,0.0899 (inactive),-0.0656 (inactive),0.859
COc1ccc(COC(=O)NN=C2C[C@@H](O)[C@@H](O)[C@@H]3[C@@H]4C(=O)N(c5cccc(Oc6ccccc6)c5)C(=O)[C@@H]4CC[C@H]23)cc1,0.249 (inactive),0.4,3.48 (inactive),-0.469 (inactive),1.89 (inactive),-2.15 (inactive),0.0187,-1.26 (inactive),-1.6 (inactive),-1.49
O=C1CCCC=C1C(O)c1ccc([N+](=O)[O-])cc1 (stereo not given),0.134 (inactive),-0.217,-0.487 (inactive),-0.347 (inactive),-0.324 (inactive),-0.342 (inactive),0.317,1.42 (inactive),0.262 (inactive),-0.56
C[C@H]1CC[C@H]2C(=O)OC(COc3ccc(C(C)(C)C)cc3)CN2[C@@H]1c1ccc(Br)cc1 (stereo not given in full),0.786 (inactive),-0.103,1.39 (inactive),0.0974 (inactive),-1.24 (inactive),0.0011 (inactive),0.0307,0.426 (inactive),0.317 (inactive),0.671
CCOC(=O)[C@H](Cc1ccccc1)NC(=O)CCC1CC(OC(=O)NCc2ccc3c(c2)OCO3)CC2(CCCC(COC(=O)NCCCN3CCCC3=O)O2)O1 (stereo not given in full),0.169 (inactive),-0.572,-0.709 (inactive),0.274 (inactive),0.218 (inactive),0.151 (inactive),0.125,0.996 (inactive),0.689 (inactive),-0.044
COC(=O)CC=C[C@@H](C)[C@@H](C=NOC[C@@H](O)COCc1ccco1)NS(=O)(=O)c1ccc(C)cc1,0.132 (inactive),-0.186,1.25 (inactive),0.418 (inactive),0.0934 (inactive),0.391 (inactive),-0.689,0.017 (inactive),-0.202 (inactive),-0.106
C[C@]12CCC3c4ccc(OCC5CO5)cc4CCC3C1CC[C@@H]2O (stereo not given in full),-0.186 (inactive),-0.0011,24.3 (active),7.31 (inactive),0.269 (inactive),0.663 (inactive),0.25,1.44 (inactive),-1.42 (inactive),-1.74
CCOC(=O)CCN1C(=O)[C@H]2[C@H]3[C@H](O)[C@H](O)CC(=NOCC=C(C)CCC=C(C)C)[C@H]3CC[C@H]2C1=O,1.04 (inactive),0.148,1.09 (inactive),0.887 (inactive),1.25 (inactive),0.378 (inactive),0.199,-4.23 (inactive),0.943 (inactive),0.546
O=C1C2=CC[C@H]3C(=O)N(c4ccc(F)cc4F)C(=O)[C@H]3[C@H]2[C@H](O)[C@@H]2O[C@H]12,-0.138 (inactive),0.558,-0.487 (inactive),-0.122 (inactive),-0.708 (inactive),-0.0627 (inactive),0.311,0.0832 (inactive),0.0553 (inactive),-0.191
O=C1C=C[C@@H](O)[C@@H]2[C@@H]3C(=O)N(Cc4ccccc4)C(=O)[C@@H]3CC[C@@H]12,0.763 (inactive),-0.0145,0.09 (inactive),0.201 (inactive),0.853 (inactive),-0.0165 (inactive),0.09,0.808 (inactive),0.553 (inactive),0.455
O=C1[C@H]2[C@H]3[C@H](O)[C@H](O)CC(=NOC[C@@H](O)COCc4ccco4)[C@@H]3CC[C@H]2C(=O)N1c1cccc(Oc2ccccc2)c1,-1.26 (inactive),-0.247,2.27 (inactive),0.802 (inactive),1.39 (inactive),0.157 (inactive),-0.664,2.2 (inactive),1.32 (inactive),0.425
Cc1ccc(S(=O)(=O)N[C@@H]2COC(=O)CC=C[C@@H](C)[C@H](NS(=O)(=O)c3ccc(C)cc3)COC(=O)[C@H](C)NC(=O)CC=C[C@H]2C)cc1,0.328 (inactive),-0.147,-0.434 (inactive),-0.159 (inactive),-0.207 (inactive),0.106 (inactive),0.378,-6.49 (inactive),0.375 (inactive),-0.545
O=C1C2=CC[C@H]3C(=O)N(C[C@@H]4CCCO4)C(=O)[C@H]3[C@H]2[C@H](O)[C@@H]2O[C@H]12,0.194 (inactive),-0.0969,-0.303 (inactive),0.59 (inactive),-0.2 (inactive),0.108 (inactive),0.177,-1.35 (inactive),-0.219 (inactive),0.271
CC(CCN1CCCCc2nc(C)c(C)cc21)=NO[C@@H](C)c1cc(-c2c(C)cc(C)cc2C)no1,0.393 (inactive),-0.196,3 (inactive),0.49 (inactive),1.54 (inactive),0.588 (inactive),0.13,-1.79 (inactive),-0.125 (inactive),-2.5
CC(CCN1CCc2nc(-c3ccccc3)c(-c3ccccc3)cc2C1)=NOC(C)CN1CCCc2nc(C)c(C)cc21 (stereo not given),-0.115 (inactive),0.0956,3.04 (inactive),0.494 (inactive),0.959 (inactive),0.268 (inactive),-0.56,-5.56 (inactive),-0.946 (inactive),-3.15
CCOC(=O)[C@H](CC(C)C)NC(=O)CCC1CC(OC(=O)NCCc2ccc(F)cc2)CC2(CCCC(COC(=O)NCCOC)O2)O1 (stereo not given in full),-1.39 (inactive),-0.198,3.18 (inactive),0.621 (inactive),0.0768 (inactive),-0.0213 (inactive),-0.474,-0.25 (inactive),0.998 (inactive),1.19
CCOC(=O)NN=C1C[C@@H](O)[C@@H](O)[C@@H]2[C@@H]3C(=O)N(c4ccc(F)cc4F)C(=O)[C@@H]3CC[C@H]12,-0.57 (inactive),-0.0106,1.03 (inactive),-1.41 (inactive),0.465 (inactive),-1.75 (inactive),0.245,-4.88 (inactive),-1.81 (inactive),-0.472
CCOC(=O)NN=C1C[C@@H](O)[C@@H](O)[C@@H]2[C@@H]3C(=O)N(C[C@@H]4CCCO4)C(=O)[C@@H]3CC[C@H]12,0.138 (inactive),-0.147,-0.133 (inactive),-0.121 (inactive),-0.497 (inactive),-0.235 (inactive),0.0411,0.192 (inactive),0.433 (inactive),-0.468
CCOC(=O)CCN1C(=O)[C@H]2[C@H]3[C@H](O)[C@H](O)CC(=O)[C@@H]3CC[C@H]2C1=O,-0.851 (inactive),-0.407,0.781 (inactive),0.411 (inactive),-0.737 (inactive),0.305 (inactive),-0.373,0.583 (inactive),0.41 (inactive),-0.0545
CO[C@@H](C1CCCCC1)[C@@H](C)[C@H](OCc1cccc(Br)c1)[C@@H](C)CO,-0.409 (inactive),-0.401,2.08 (inactive),1.29 (inactive),-1.8 (inactive),0.957 (inactive),-0.337,-0.787 (inactive),0.0443 (inactive),-2.45
CC(C)(C)N1C(=O)[C@H]2[C@H]3[C@H](O)[C@H](O)CC(=NNC(=O)OCc4ccccc4)[C@@H]3CC[C@H]2C1=O,0.323 (inactive),-0.153,0.0391 (inactive),0.193 (inactive),-0.279 (inactive),-0.385 (inactive),-0.731,0.788 (inactive),0.739 (inactive),0.0356
COC(=O)[C@@H]1CC[C@H](C)[C@@H](c2ccc(Br)cc2)N1C[C@@H](O)CN=[N+]=[N-],-1.67 (inactive),-0.147,1.87 (inactive),-0.514 (inactive),0.27 (inactive),-0.956 (inactive),1.84,0.0777 (inactive),-1.37 (inactive),0.126
C[C@H]1CC[C@@H](C(=O)O)N[C@@H]1c1cccc(N2CCCC2=O)c1,1.04 (inactive),-0.103,0.162 (inactive),0.677 (inactive),0.121 (inactive),0.125 (inactive),0.42,-0.207 (inactive),0.00437 (inactive),0.682
COC(=O)[C@H](C)NC(=O)CCC1CC(OC(=O)NCc2cccc3ccccc23)CC2(CCCC(COC(=O)NCCCN3CCCC3=O)O2)O1 (stereo not given in full),-3.55 (inactive),0.582,0.381 (inactive),0.397 (inactive),0.0085 (inactive),0.246 (inactive),-0.463,-0.383 (inactive),-0.0825 (inactive),-0.075
